# High-throughput results as filed in PubChem BioAssay.
# Most compounds without a hit are left out; they make up all but 11% or so of the library.
# AmpC no deterg – inhibitors of E. coli AmpC beta-lactamase without detergent; P00811; AmpC nitrocefin hydrolysis, absorbance 480 nm, 0.0001% Triton; Potency, µM (doses to about 57.1 µM), actives largely listed as inhibitors; hit rate 0.52% among 330,000; also: nearly all actives have a fitted effect of over 20% in size
# Target sequence (P00811 whole entry, looked up): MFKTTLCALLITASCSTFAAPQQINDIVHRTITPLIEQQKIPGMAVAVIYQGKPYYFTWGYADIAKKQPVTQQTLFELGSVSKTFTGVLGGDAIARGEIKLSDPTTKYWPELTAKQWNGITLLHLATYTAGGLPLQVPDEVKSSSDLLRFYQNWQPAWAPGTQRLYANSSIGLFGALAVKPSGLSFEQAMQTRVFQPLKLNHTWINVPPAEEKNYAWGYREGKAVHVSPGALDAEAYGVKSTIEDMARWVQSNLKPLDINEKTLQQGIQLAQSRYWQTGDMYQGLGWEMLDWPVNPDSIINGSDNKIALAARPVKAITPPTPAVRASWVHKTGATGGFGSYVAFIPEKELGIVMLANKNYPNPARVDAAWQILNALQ
#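 AmpC (5.3 nM in the dispensed reagent) in 20 mM phosphate pH 7.0 with 0.01% (detergent screen) or 0.0001% Triton X-100 was preincubated with compounds for 15 min at room temperature. Nitrocefin was then added from an 800 uM solution, and hydrolysis was followed at 480 nm.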
# AmpC inh detg – inhibitors of E. coli AmpC beta-lactamase with detergent. P00811. AmpC hydrolysis of nitrocefin, absorbance 480 nm, 0.01% Triton. Potency, µM (top dose mostly 114 µM), hits mostly inhibitors. hit rate 0.041% among 370,000. AID 485294; also: nearly all actives have a fitted effect of over 25% in size
#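 20 mM phosphate pH 7.0 + 0.01% (detergent screen) or 0.0001% Triton X-100; 5.3 nM AmpC reagent; cpd preinc 15 min RT; nitrocefin (800 uM stock) to start; A480 q20 s × 4 min; Activity was normalised to no-enzyme and no-compound control wells.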
# Pf growth 48h – P. falciparum growth inhibition at 48 hours (one generation); P. falciparum luciferase growth in erythrocytes, 48 h; Potency, µM (highest dose often 28.7 µM), hits mostly inhibitors; hit rate 5.9% among 310,000; AID 504832
#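 Compounds are pin-transferred into medium, infected erythrocytes (2% hematocrit, 0.1% parasitemia final) are added, and plates sit one parasite generation at 37 C in 5% CO2. Detection reagent is then added and luminescence measured.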
# HCV inhibitor – blocks hepatitis C virus | Huh7.5.1 HCVcc-Cre infection, luciferase reporter, 44 h | Potency, µM (highest dose often 41.8 µM), most hits filed as inhibitors | hit rate 3.4% among 340,000
#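 Cells (1,000/well) were plated 4 h before compound, then infected with HCVcc-Cre virus (~0.5 moi). After 44 h further culture, infection was read as luciferase luminescence following a 15 min substrate incubation at room temperature.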
# AMA1-RON2 inh – disrupts binding of P. falciparum AMA1 to RON2; AlphaScreen AMA1-biotinylated RON2 peptide binding; AID 720542; Potency, µM (titrated, usually from 58.2 µM), actives largely listed as inhibitors; hit rate 0.2% among 360,000; also: nearly all actives have a fitted effect of over 45% in size
#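 AMA1 (3D7) with his tag at 25 nM final met compounds first, then biotinylated RON2 peptide at 25 nM; detection used donor plus acceptor beads, 10 µg/mL apiece, read by AlphaScreen after 30 min at room temperature.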
# Pf growth 96h – inhibits malaria parasite growth, 96 h; P. falciparum luciferase reporter growth, 96 h; Potency, µM (highest dose often 28.7 µM), hits mostly inhibitors; hit rate 6.9% among 320,000
#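 Erythrocytes infected with luciferase-expressing P. falciparum were dispensed at 2% hematocrit and 0.05% parasitemia (final), then incubated with compounds 96 hours at 37 C in 5% CO2. Luminescence after detection reagent addition reported growth.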
# Numbers stand for hits; 0 = inactive; ? = inconclusive; - = no result given; [ ] = remark or other dose. Calls follow the shape of the dose curve; as a rule, active = well fitted curve in the direction sought with a large enough effect; inconclusive = small, poorly fitted or top-dose-only effect, or another doubt; inactive = no such curve, though single readings can be large; an effect the other way counts as inactive or inconclusive.
SMILES,AmpC no deterg,AmpC inh detg,Pf growth 48h,HCV inhibitor,AMA1-RON2 inh,Pf growth 96h
CCN(C(=O)CN1C(=O)S/C(=C\c2ccccc2OC)C1=O)C1CCS(=O)(=O)C1 (stereo not drawn),0,0,?,0,0,?
COc1ccc2cc(C(C)C(=O)Nc3cccc(S(=O)(=O)N(C)C)c3)ccc2c1 (stereo not drawn),0,0,?,25.1µM,0,?
COc1ccc(C(=O)CC(=O)c2ccc(OC)cc2)cc1,0,0,0,0,0,0
COc1ccccc1N1CCN(C(=O)c2cnn(-c3cccc(Cl)c3)c2C2CCN(C(=O)OC(C)(C)C)CC2)CC1,-,0,-,-,-,-
COc1cc(OC)c(OC)cc1CNC(=O)c1cccc(S(=O)(=O)N2CCc3ccccc3C2)c1,0,?,?,1.8µM,0,?
Cn1c(=O)c2c(SCc3ccccn3)nc(CC(C)(C)C)nc2n(C)c1=O,0,0,12µM,?,0,?
CC1(C)N=C(N)NC(Nc2cccc(Br)c2)=N1,0,0,-,0,0,1.2µM
CCCCNc1sc(S(=O)(=O)CC)nc1S(=O)(=O)c1ccc(C)cc1,-,0,-,-,-,-
CC(=O)Nc1ccc(SC[C@H](c2ccccc2)N2CCN(CCc3ccccc3)CCC2=O)cc1,0,0,13.1µM,-,-,7.38µM
O=[N+]([O-])c1cccc(CN2CCN(Cc3ccc(Br)cc3)CC2)c1,0[11.4 µM],0,0,22µM,?,?
COc1ccc(C)cc1NC(=O)CCCN1C(=O)CCC1=O,0,0,-,?,0,0
CCN(CC)CCNC(=O)Cn1ncc2c3ccccc3n(Cc3ccc(Cl)cc3)c2c1=O,-,0,-,-,-,-
CC1=C(C(=O)Nc2ccc(C)cc2C)C(c2ccccc2F)n2nc(SCC(=O)c3ccc(C)cc3)nc2N1 (stereo not drawn),-,0,-,-,-,-
Cc1ccc2[nH]cc(/C=C/c3cc[n+](C)cc3)c2c1,0,0,0[0.00184 µM],?,0,?
COc1ccccc1NC(=O)CSc1nc2c(oc3ccccc32)c(=O)n1-c1ccccc1F,-,0,-,-,-,-
COc1cccc(NC(=O)Cn2cc(C(=O)c3ccco3)c3ccccc32)c1,-,0,-,-,-,-
COc1ccc(/C=C(/C(=O)Nc2ccccc2C(=O)N2CCCC2)c2ccccc2)cc1,0,0,6.57µM,?,0,?
C=C(C)COc1ccc2c(C)c(CC(=O)N3C[C@H]4C[C@@H](C3)c3cccc(=O)n3C4)c(=O)oc2c1C,0,?,?,0,0,12µM
COc1ccc(O)c(/C=N/NC(=S)Nc2cccnc2)c1,0,0,?,?,0,0.522µM
COc1ccccc1N(C)S(=O)(=O)c1ccc(C(=O)NNC(=O)c2ccccc2O)cc1,0,0,?,?,0,?
O=C(O)CCCCCN1C(=O)/C(=C/c2cn(-c3ccccc3)nc2-c2cccs2)SC1=S,-,-,-,0,?,-
CC(Oc1ccc(NC(=O)c2ccco2)cc1)C(=O)N1c2ccccc2CC1C (stereo not drawn),0,0,?,0,0,5.22µM
COc1cc2c(cc1OC)CN(c1nc(CN3CCCC3)nc3sc(C)c(C)c13)CC2,0,0,?,?,0,?
Cc1oc(-c2ccc(Cl)cc2)nc1Cn1c(=O)cc(-c2ccccc2)c2c(C)nn(C)c21,-,0,-,-,-,-
CCc1ccc(C(=O)c2cn(CC(=O)Nc3ccc4c(c3)OCO4)c3cc(OC)c(OC)cc3c2=O)cc1,-,0,-,-,-,-
SMILES,AmpC no deterg,AmpC inh detg,Pf growth 48h,HCV inhibitor,AMA1-RON2 inh,Pf growth 96h
COc1ccc(CNC(=O)C2CCN(c3nnc(-n4c(C)ccc4C)s3)CC2)c(OC)c1,-,0,-,-,-,-
COc1cccc(C2=Nn3c(nnc3-c3ccccc3O)SC2)c1,0,0,13µM,?,0,0
Cc1ccc(N(CC(=O)Nc2ccccc2-c2ccccc2)S(=O)(=O)c2ccccc2)c(C)c1,0,?,11.7µM,0,0,?
COc1ccccc1NC(=O)CC(c1ccc(OC(C)C)cc1)c1ccccc1OC (stereo not drawn),0,?,0,11µM,0,?
Cc1ccccc1CN1CCC(CNc2ncnc3onc(-c4ccc(Cl)cc4)c23)CC1,-,0,-,-,-,-
CC1=C(C(N)=O)C(c2cccc(C)c2)n2nc(-c3cccc(C)c3)nc2N1 (stereo not drawn),-,0,-,-,-,-
Cc1c(C)c2cc3c(c(C)c2oc1=O)OCN(CCc1ccc(F)cc1)C3,-,0,-,-,-,-
OCCNc1nc(-c2ccccc2)nc2ccccc12,0,0,0,7.9µM,0,0
CC1CN(C(=O)c2cc3c(=O)n4ccccc4nc3n2C)CC(C)O1 (stereo not drawn),0,0,0,0,11.2µM,?
CCOC(=O)[C@H]1[C@H]2COc3ccc(OC)cc3[C@@H]2N2C(=O)CN(Cc3ccc(OC)cc3)C(=O)[C@@]12C,0,0,6.6µM,0,0,?
COc1ccc([C@@H]2[C@@H]3C(=O)N(C(C)(C)C)C(=O)[C@@H]3[C@]3(Cc4ccccc4)C(=O)N(c4ccc(OC)cc4)C(=O)N23)cc1,0,?,?,0,0,?
CCSC1=NC2(CCCCC2)Nc2sc3c(c21)CCCC3,0,?,-,?,0,2.62µM
Cc1c(C)n(CCN(C)C)c2ccc(C(=O)OCCN(C)C)cc12,0,0,?,11.2µM,0,0
COCCCNc1nc(-c2ccncc2)nc2ccccc12,0,0,?,11µM,0,0
COc1ccc(C(=O)NNC(=S)NC(=O)c2ccc(OC)cc2)cc1,0,0,0,0,0,9.3µM
Cc1ccc(Cl)cc1NC(=O)Nc1cn(CC(C)C)c(=O)c2ccccc12,-,0,-,-,-,-
CC(C)c1cc(=O)oc2c3c4c(cc12)CCCN4CCC3,0,0,11.7µM,?,0,0
Cc1ccc(C)c2[nH]c(=O)c(CCNC(=O)C(C)(C)C)cc12,39.8µM,0,0,0,0,0
CC(=O)Cc1cc(O)c2ccccc2c1OC(=O)c1ccccc1,0,0,13.1µM,0,0,0
CCOC(=O)c1ccc(NC(=O)COc2ccc(CNCCO)cc2OCC)cc1,0,0,?,8.91µM,0,?
COc1cccc(-c2nnc3n2N=C(C(C)(C)C)CS3)c1,0,0,?,11µM,0,13µM
COc1ccc(S(=O)(=O)N2CCCCCC2)cc1NC(=O)CN1C(=O)NC(C)(c2ccccc2)C1=O (stereo not drawn),0,0,9.28µM,?,0,4.15µM
Cc1ccc2c(CNC3CCC(C)CC3)c(C(=O)O)n(Cc3cccc(F)c3)c2c1 (stereo not drawn),-,0,-,-,-,-
CCOc1ccc(NC(=O)Cn2ccn3nc(-c4ccc(OC)c(OC)c4)cc3c2=O)cc1,-,0,-,-,-,-
